# In PubChem BioAssay (NCATS):
# Unmarked numbers belong to inactive results. No rule for the calls is given here.
# Test system: HIV-1 nucleocapsid protein NCp7 (binding to TG oligonucleotide)
# Assay: HIV Nucleocapsid (AID 346);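 also: potency is for inhibitors that block NC binding and lower polarization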
# Details: HIV-1 NC / fluorescein-TGTGTGTG probe, fluorescence polarization
# In short: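 Fluorescence polarization binding of 100 nM HIV-1 NC to 10 nM fluorescein-labelled TG4xF oligonucleotide. Buffer was Hepes pH 7.5 with 250mM NaCl, 1uM ZnCl2, TCEP and 2-mercaptoethanol. Compounds were incubated 1 hr at room temperature before the read.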
# Potency is read from the fitted curve at half-maximal effect.
row,SMILES,Potency [µM]
1,CS(=O)(=O)N1CCC[C@@]2(CCN(c3ccncc3)C2)C1,> 20
2,CCNc1ncc2nc(-c3cccs3)c(=O)n(Cc3ccc(F)cc3)c2n1,> 20
3,Cc1noc(C)c1-c1cc(NCc2ccccc2)ncn1,> 20
4,O=C(c1ccco1)N1CCC2(CCCN(c3ccccc3)C2)CC1,> 20
5,COCCn1c(=O)c(-c2ccc(OC)cc2)nc2cnc(OC)nc21,> 20
6,Cc1ccccc1-c1cncnc1Nc1ccccc1,> 20
7,Cn1cccc1C(=O)N1CCC2(CC1)CN(Cc1cc(C(F)(F)F)cc(C(F)(F)F)c1)C2,> 20
8,COc1ccc(Oc2ncc3nc(-c4cc(F)cc(F)c4)c(=O)n(C4CC4)c3n2)cc1,> 20
9,CC(=O)N1CCC2(CCCN(c3ccc(-c4ccccc4)cc3)C2)CC1,> 20
10,COCC(=O)N1CCC2(CC1)CN(Cc1nccs1)C2,> 20
